Test results published in publication PMC5540273 (PLoS ONE, 2017).

Tests used:
Conditions in all cases: concentration: 1 μM, replicates: in singlicate; n = 1
BMPR1A = test system: BMPR1A
BMPR1B = test system: BMPR1B
BMPR2 = test system: BMPR2
BMX = test system: BMX
BRAF = test system: BRAF
BRK = test system: T1, BRK
T1 construct: gene PTK6

BRSK1 = test system: BRSK1
BRSK2 = test system: BRSK2
BTK = test system: BTK
BUB1 = test system: BUB1
CAMK1B = test system: CAMK1B
CAMK1D = test system: CAMK1D
CAMK1G = test system: CAMK1G
CAMK1 = test system: CAMK1
CAMK2A = test system: CAMK2A
CAMK2B = test system: CAMK2B
CAMK2D = test system: CAMK2D
CAMK2G = test system: CAMK2G
CAMK4 = test system: CAMK4
CAMKK1 = test system: CAMKK1
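Note: KINOMEscan kinase panel screen.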

SMILES	%Inh (BMPR1A) [%]	%Inh (BMPR1B) [%]	%Inh (BMPR2) [%]	%Inh (BMX) [%]	%Inh (BRAF) [%]	%Inh (BRK) [%]	%Inh (BRSK1) [%]	%Inh (BRSK2) [%]	%Inh (BTK) [%]	%Inh (BUB1) [%]	%Inh (CAMK1B) [%]	%Inh (CAMK1D) [%]	%Inh (CAMK1G) [%]	%Inh (CAMK1) [%]	%Inh (CAMK2A) [%]	%Inh (CAMK2B) [%]	%Inh (CAMK2D) [%]	%Inh (CAMK2G) [%]	%Inh (CAMK4) [%]	%Inh (CAMKK1) [%]
O=C(O)COc1ncnc2cc(-c3ccc4[nH]ncc4c3)sc12	19	18	63	0	19	100	5	1	0	25	7	0	31	0	0	0	26	17	7	34
Cc1cccc(-c2nc(Nc3ccc4[nH]ncc4c3)c3ccccc3n2)n1 [GW857175]	60	34	18	15	16	2	0	0	10	65	0	0	0	0	15	3	0	0	0	0
O=C(Nc1ccccc1)Nc1cccc(Oc2ccc3nccn3n2)c1	0	0	0	0	24	0	0	0	0	0	0	3	0	0	0	0	0	3	7	0
Cc1csc(-c2nc(Nc3ccncc3)c3ccccc3n2)n1 [GW869640]	6	42	36	14	10	8	0	15	0	72	9	0	14	5	10	2	17	25	0	26
O=C(Nc1n[nH]c2nc(-c3nccs3)c(Br)cc12)C1CC1 [SB-742251]	0	0	63	0	13	2	95.3	90	26	48	19	0	0	0	0	0	0	0	0	0
